# Over roughly 1,900 compounds, “excess over highest single agent (ExcessHSA) synergy score, 6x6 matrix” has its median near -83; the lowest 2% begin near -370. This excerpt belongs to a sample that is enriched for the lowest values.
# Test system: NCI-H446
# Assay: excess over highest single agent (ExcessHSA) synergy score, 6x6 matrix; higher = less synergy (more negative = stronger synergy)
# Conditions: 72 h; CellTiter-Glo viability
row,SMILES,excess over highest single agent
1,CC1=C(C(=O)Nc2cc3cn[nH]c3cc2F)C(c2ccc(Cl)cc2F)N=C(c2ccnc(Cl)c2)N1 (configuration not stated) + Cc1sc2c(c1C)C(c1ccc(Cl)cc1)=N[C@@H](CC(=O)OC(C)(C)C)c1nnc(C)n1-2 [NCGC00250412-19],-142
2,CS[C@H]1SC[C@H]2C(=O)N(C)[C@@H](C(C)C)C(=O)OC[C@@H](NC(=O)c3cnc4ccccc4n3)C(=O)N[C@@H](C)C(=O)N(C)[C@@H]1C(=O)N(C)[C@@H](C(C)C)C(=O)OC[C@@H](NC(=O)c1cnc3ccccc3n1)C(=O)N[C@@H](C)C(=O)N2C + Cc1sc2c(c1C)C(c1ccc(Cl)cc1)=N[C@@H](CC(=O)OC(C)(C)C)c1nnc(C)n1-2 [NCGC00250412-19],15.3
3,O=C(OCC#CCSc1nnc(-c2cccc3ccccc23)o1)c1cc2ccccc2s1 + Cc1sc2c(c1C)C(c1ccc(Cl)cc1)=N[C@@H](CC(=O)OC(C)(C)C)c1nnc(C)n1-2 [NCGC00250412-19],-169
4,O=C1CSC(=O)N1C(CCc1ccncc1)COc1ccc(-c2cccc([N+](=O)[O-])c2)cc1 (configuration not stated) + Cc1sc2c(c1C)C(c1ccc(Cl)cc1)=N[C@@H](CC(=O)OC(C)(C)C)c1nnc(C)n1-2 [NCGC00250412-19],-96.7
5,COc1ccc2c(c1)CC[C@H](CN(C)CC(=O)O)[C@@H]2c1ccccc1 + Cc1sc2c(c1C)C(c1ccc(Cl)cc1)=N[C@@H](CC(=O)OC(C)(C)C)c1nnc(C)n1-2 [NCGC00250412-19],-220
6,O=C(O)c1ccc2cc(-c3ccc(O)c(C45CC6CC(CC(C6)C4)C5)c3)ccc2c1 + Cc1sc2c(c1C)C(c1ccc(Cl)cc1)=N[C@@H](CC(=O)OC(C)(C)C)c1nnc(C)n1-2 [NCGC00250412-19],-225
7,CN(C)CCOc1cc(-c2cn[nH]c2)ccc1NC(=O)C1COc2ccccc2O1 (configuration not stated) + Cc1sc2c(c1C)C(c1ccc(Cl)cc1)=N[C@@H](CC(=O)OC(C)(C)C)c1nnc(C)n1-2 [NCGC00250412-19],-160
8,CNC(=O)c1ccc(N2C(=S)N(c3ccc(C#N)c(C(F)(F)F)c3)C(=O)C23CCC3)cc1F + Cc1sc2c(c1C)C(c1ccc(Cl)cc1)=N[C@@H](CC(=O)OC(C)(C)C)c1nnc(C)n1-2 [NCGC00250412-19],-51.1
9,CN(C)Cc1c(C(=O)NCCOc2ccc(C(=O)NO)cc2)oc2ccccc12 + Cc1sc2c(c1C)C(c1ccc(Cl)cc1)=N[C@@H](CC(=O)OC(C)(C)C)c1nnc(C)n1-2 [NCGC00250412-19],-152
10,CC(C)n1cnc2c(NCCCCCCNC(=O)OC(C)(C)C)nc(NCCO)nc21 + Cc1sc2c(c1C)C(c1ccc(Cl)cc1)=N[C@@H](CC(=O)OC(C)(C)C)c1nnc(C)n1-2 [NCGC00250412-19],-65.3
11,O=C(O)CCNc1cc(N2CCc3ccccc3CC2)nc(-c2ccccn2)n1 + Cc1sc2c(c1C)C(c1ccc(Cl)cc1)=N[C@@H](CC(=O)OC(C)(C)C)c1nnc(C)n1-2 [NCGC00250412-19],-73
12,CC(C)(C)OC(=O)CN(Cc1ccc(Cl)cc1)Cc1ccc([N+](=O)[O-])s1 + Cc1sc2c(c1C)C(c1ccc(Cl)cc1)=N[C@@H](CC(=O)OC(C)(C)C)c1nnc(C)n1-2 [NCGC00250412-19],27
13,CCOC(=O)N1CCN([N+]([O-])=NOc2ccc([N+](=O)[O-])cc2[N+](=O)[O-])CC1 + Cc1sc2c(c1C)C(c1ccc(Cl)cc1)=N[C@@H](CC(=O)OC(C)(C)C)c1nnc(C)n1-2 [NCGC00250412-19],-84.4
14,Cc1cc(=O)c2c(O)c3c(O)cc(=O)c4c3c3c(cc(O)c1c23)C(C)(C)C=4O + Cc1sc2c(c1C)C(c1ccc(Cl)cc1)=N[C@@H](CC(=O)OC(C)(C)C)c1nnc(C)n1-2 [NCGC00250412-19],-128
15,Cc1ccc2nc(NC(=O)CSc3nc4c(c(=O)n3-c3ccccc3)SCC4)sc2c1 + Cc1sc2c(c1C)C(c1ccc(Cl)cc1)=N[C@@H](CC(=O)OC(C)(C)C)c1nnc(C)n1-2 [NCGC00250412-19],84.8
16,N#Cc1cc(NC(=O)Nc2nnc(-c3ccncc3)s2)ccc1-c1cn[nH]c1 + Cc1sc2c(c1C)C(c1ccc(Cl)cc1)=N[C@@H](CC(=O)OC(C)(C)C)c1nnc(C)n1-2 [NCGC00250412-19],313
17,Cn1c(=O)c(-c2c(Cl)cccc2Cl)cc2cnc(Nc3cccc(C(=O)O)c3)nc21 + Cc1sc2c(c1C)C(c1ccc(Cl)cc1)=N[C@@H](CC(=O)OC(C)(C)C)c1nnc(C)n1-2 [NCGC00250412-19],-131
18,Oc1ccc([C@@H]2Oc3ccc(O)cc3[C@@H]3CCC[C@@H]32)cc1 + Cc1sc2c(c1C)C(c1ccc(Cl)cc1)=N[C@@H](CC(=O)OC(C)(C)C)c1nnc(C)n1-2 [NCGC00250412-19],-48.9
19,O=C(c1ccc(Nc2nccc(-c3cc4ccccc4s3)n2)cc1)N1CCC(N2CCCC2)CC1 + Cc1sc2c(c1C)C(c1ccc(Cl)cc1)=N[C@@H](CC(=O)OC(C)(C)C)c1nnc(C)n1-2 [NCGC00250412-19],-181
20,CN1CCN(c2ncc(-c3cc(Cl)cc(Cl)c3Cl)c(N)n2)CC1 + Cc1sc2c(c1C)C(c1ccc(Cl)cc1)=N[C@@H](CC(=O)OC(C)(C)C)c1nnc(C)n1-2 [NCGC00250412-19],-219
21,Cc1cc(OCCCc2c(C(=O)O)n(Cc3cccnc3)c3c(-c4c(COc5ccc(N6CCN([S+](C)(=O)[O-])CC6)cc5)nn(C)c4C)cccc23)cc(C)c1Cl + Cc1sc2c(c1C)C(c1ccc(Cl)cc1)=N[C@@H](CC(=O)OC(C)(C)C)c1nnc(C)n1-2 [NCGC00250412-19],-31.2
22,CNC(=O)c1ccc(N2C(=S)N(c3cnc(C#N)c(C(F)(F)F)c3)C(=O)C23CCC3)cc1F + Cc1sc2c(c1C)C(c1ccc(Cl)cc1)=N[C@@H](CC(=O)OC(C)(C)C)c1nnc(C)n1-2 [NCGC00250412-19],-9.84
